For 19 compounds, viability, differential viability (reversal) and inhibition results are on record in PubChem BioAssay.

Molecules are shown by their SMILES. Activity calls are given as the source filed them.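 The calls were made as follows, unless noted: active = viability at or below 10% of carrier control in both of two separate runs; inconclusive = viability at or below 10% in only one of the two runs; inactive = the rest.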

Test [1] in a line: SK-BR-3 cell growth inhibitors, pilot screen, 24 h, human (AID 572).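 Also: compound exposure lasted between 18 and 24 h rather than exactly 24 h; 100% = carrier-treated control wells.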 The conditions noted are these: SK-BR-3 viability, CellTiter-Glo luminescence, at 10 µM, stronger effect = lower value.
The nature of test [2]: HUVEC growth inhibition – cell-based, human, primary screen (AID 575;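 active = viability at or below 30% in both replicate assays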;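 also: 100% = median of untreated cell wells with 0.1% DMSO on each plate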). The conditions noted are these: HUVEC proliferation, CellTiter-Glo luminescence, 72 h; at 10 µM; stronger effect = lower value. A general note: ATP-based viability assays read luminescence as a measure of living cells.
Test [3] in a line: growth inhibitors of H69AR lung tumor, primary screen, human, duplicate replicates (AID 580;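 active = viability at or under a set limit in both replicates, limit being median viability minus 3 SD, cut at about 48% in these data, passing the limit was not always enough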;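 also: 100% = mean luminescence of untreated wells and 0% = no signal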). The conditions noted are these: H69AR lung tumor cells viability, ATP luminescence, 72 h; at 10 µM; stronger effect = lower value.
A short description of test [4]: reversal of MRP1-mediated doxorubicin resistance, pilot screen, H69AR cells, doxorubicin co-treatment (AID 601;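 active = viability loss from added drug above about 55%, and viability with drug at most 40%, in both replicates, limit read from the data, passing the limit was not always enough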). The conditions noted are these: CellTiter-Glo, 72 h, at 10 µM; for differential viability (reversal): stronger effect = higher value.
A short description of test [5]: 384-well plate pilot, post-Golgi transport modulator project, inhibition of yeast transport mutant growth (AID 636; in the data active = inhibition above about 31%). The conditions noted are these: absorbance 615 nm, about 18 h, stronger effect = higher value.
Test [6] is described as follows: growth suppression of yeast trafficking mutant, preliminary HTS, modulators of trafficking downstream of Golgi apparatus project, 1536-format plate, OD 615 nm (AID 637; in the data active = inhibition above about 30%). The conditions noted are these: yeast transport mutant growth, absorbance 615 nm, 18 h; stronger effect = higher value.
Setting [7] is: H69AR cells + 2 uM doxorubicin, measured here: viability with 2 uM doxorubicin, stronger effect = lower value.
Where [8] appears, read: H69AR cells, compound alone cytotoxicity.

By viability is commonly meant a read-out of living cells in per cent, often relative to untreated cells. As usually defined, the inhibition is the relative decrease from the control value, in per cent. `Cc1cc(/C=N\O)c(C)n1-c1ccncc1`: the viability was 120% (inactive) in test [1]; 83.8% (inactive) in test [2]; 91.4% (inactive) in test [3]; 96.4% in test [4] (setting [7]); 91.4% in test [4] (setting [8]). Besides, the differential viability (reversal) in test [4] (H69AR cells + 2 uM doxorubicin) was -5.03% (inactive). In addition, the inhibition was -7.26% (inactive) in test [5] and -0.32% (inactive) in test [6].

For `CN1CC=C2C(C#N)=C(N)C(C#N)(C#N)C(c3cccc(Cl)c3Cl)C2C1` (configuration not stated), the viability in test [1] is 115% (inactive); in test [2], 69.7% (inactive); in test [3] it was 61.1% (inactive); in test [4] (setting [7]) it was 60.1%; in test [4] (setting [8]) it was 61.1%. For the same compound, the differential viability (reversal) in test [4] (H69AR cells + 2 uM doxorubicin) is 1.02% (inactive). In addition, the inhibition in test [5] was -4.67% (inactive); in test [6], 2.13% (inactive).

`COc1ccccc1N1CCN(C(=O)c2cc(-c3ccc(Cl)c(Cl)c3)on2)CC1`: the viability in test [1] is 122% (inactive); in test [2] it was 70.4% (inactive); in test [3] it was 57.9% (inactive); in test [4] (setting [7]), 64.5%; in test [4] (setting [8]) it was 57.9%. For the same compound, the differential viability (reversal) in test [4] (H69AR cells + 2 uM doxorubicin) was -6.66% (inactive). In addition, the inhibition in test [5] was -4.13% (inactive); in test [6] it was -1.82% (inactive).

Turning to `O=C(C1CCCCC1)N1CC(=O)N2CCc3ccccc3C2C1` (configuration not stated), the viability in test [1] was 104% (inactive); in test [2], 107% (inactive); in test [3], 96.7% (inactive); in test [4] (setting [7]), 100%; in test [4] (setting [8]), 96.7%. Besides, the differential viability (reversal) in test [4] (H69AR cells + 2 uM doxorubicin) is -3.46% (inactive). Moreover, the inhibition in test [5] was -0.91% (inactive); in test [6] it was -0.83% (inactive).

On to `Cc1cc(NC(=O)Cc2c(F)cccc2Cl)no1`, for which the viability was 102% (inactive) in test [1]; 95.5% (inactive) in test [2]; 96% (inactive) in test [3]; 89.2% in test [4] (setting [7]); 96% in test [4] (setting [8]). Moreover, the differential viability (reversal) in test [4] (H69AR cells + 2 uM doxorubicin) is 6.76% (inactive). Also, the inhibition in test [5] was -7.26% (inactive); in test [6] it was 3.64% (inactive).

Consider `Cn1nc(C(C)(C)C)cc1C(=O)NCc1ccc(N2CCCC2=O)cc1`, for which the viability in test [1] was 87% (inactive); in test [2], 15.1% (active); in test [3], 99% (inactive); in test [4] (setting [7]) it was 103%; in test [4] (setting [8]), 99%. Besides, in test [4] (H69AR cells + 2 uM doxorubicin), the differential viability (reversal) was -3.59% (inactive). For the same compound, the inhibition was -5.34% (inactive) in test [5] and 0.91% (inactive) in test [6].

Consider `COC(=O)CCn1nnc(-c2ccc(C)cc2)n1`, for which the viability is 90% (inactive) in test [1]; 109% (inactive) in test [2]; 94.1% (inactive) in test [3]; 90.4% in test [4] (setting [7]); 94.1% in test [4] (setting [8]). In addition, in test [4] (H69AR cells + 2 uM doxorubicin), the differential viability (reversal) was 3.69% (inactive). For the same compound, the inhibition in test [5] is -6% (inactive); in test [6], -2.91% (inactive).

As for `c1coc(CN2CN=C(Nc3nc4ccccc4s3)NC2)c1`, the viability is 91% (inactive) in test [1]; 115% (inactive) in test [2]; 96.4% (inactive) in test [3]; 96.5% in test [4] (setting [7]); 96.4% in test [4] (setting [8]). Further, in test [4] (H69AR cells + 2 uM doxorubicin), the differential viability (reversal) was -0.14% (inactive). Moreover, the values for the inhibition in test [5] and in test [6] were -2.3% (inactive) and -4.18% (inactive), respectively.

On to `CC(C)(C)c1ccc(C(=O)N2CCC(C(=O)NCc3ccncc3)CC2)cc1`, for which the viability is 110% (inactive) in test [1]; 95.6% (inactive) in test [2]; 88.8% (inactive) in test [3]; 94.3% in test [4] (setting [7]); 88.8% in test [4] (setting [8]). For the same compound, the differential viability (reversal) in test [4] (H69AR cells + 2 uM doxorubicin) was -5.45% (inactive). For the same compound, the inhibition in test [5] is -3.2% (inactive); in test [6], -8.18% (inactive).

In the case of `Cn1c(-c2ccccc2)cnc1SCc1nc2ccccc2c(=O)[nH]1`, the viability in test [1] was 107% (inactive); in test [2], 105% (inactive); in test [3], 101% (inactive); in test [4] (setting [7]), 82.5%; in test [4] (setting [8]), 101%. For the same compound, the differential viability (reversal) in test [4] (H69AR cells + 2 uM doxorubicin) is 18.1% (inactive). Moreover, the inhibition in test [5] was -2.53% (inactive); in test [6], 4.18% (inactive).

In the case of `CC(C)Sc1nc(N2CCCC2)c2c(c1C#N)CC(C)(C)OC2`, the viability in test [1] was 90% (inactive); in test [2], 71.2% (inactive); in test [3], 80.2% (inactive); in test [4] (setting [7]) it was 37.5%; in test [4] (setting [8]), 80.2%. Also, the differential viability (reversal) in test [4] (H69AR cells + 2 uM doxorubicin) is 42.7% (inactive). Also, the inhibition in test [5] is -2.88% (inactive); in test [6] it was -4.84% (inactive).

As for `Cc1cc(C(=O)Nc2c(C)n(C)n(-c3ccccc3)c2=O)c(C)o1`, the viability in test [1] is 71% (inactive); in test [2] it was 105% (inactive); in test [3], 110% (inactive); in test [4] (setting [7]), 98.4%; in test [4] (setting [8]), 110%. Also, the differential viability (reversal) in test [4] (H69AR cells + 2 uM doxorubicin) is 11.8% (inactive). Further, the inhibition in test [5] is -8.08% (inactive); in test [6] it was 4.91% (inactive).

`COc1ccccc1CNC(=O)C(C)NS(=O)(=O)c1ccccc1` (configuration not stated): the viability in test [1] was 113% (inactive); in test [2], 106% (inactive); in test [3], 87.1% (inactive); in test [4] (setting [7]) it was 98.1%; in test [4] (setting [8]), 87.1%. Besides, the differential viability (reversal) in test [4] (H69AR cells + 2 uM doxorubicin) was -11% (inactive). Further, the inhibition in test [5] is -7.4% (inactive); in test [6] it was -0.73% (inactive).

For `CC1CN(C(=O)CSc2ncnc3sccc23)CC(C)O1` (configuration not stated), the viability in test [1] was 80% (inactive); in test [2], 103% (inactive); in test [3] it was 99.6% (inactive); in test [4] (setting [7]), 102%; in test [4] (setting [8]), 99.6%. In addition, the differential viability (reversal) in test [4] (H69AR cells + 2 uM doxorubicin) was -2.15% (inactive). The results for the inhibition in test [5] and in test [6] were -5.75% (inactive) and 0% (inactive), respectively.

`CCOc1cccc(C(=O)N(Cc2ccco2)C2CCS(=O)(=O)C2)c1` (configuration not stated): the viability in test [1] was 96% (inactive); in test [2] it was 109% (inactive); in test [3] it was 97.6% (inactive); in test [4] (setting [7]) it was 89.5%; in test [4] (setting [8]), 97.6%. Moreover, the differential viability (reversal) in test [4] (H69AR cells + 2 uM doxorubicin) is 8.11% (inactive). Moreover, the inhibition was -5.95% (inactive) in test [5] and -1.09% (inactive) in test [6].

`Cc1onc(-c2ccccc2)c1C(=O)Nc1sc2c(c1C(N)=O)CCC2`: the viability in test [1] was 88.5% (inactive); in test [2] it was 53.5% (inactive); in test [3], 62.1% (inactive); in test [4] (setting [7]), 82.8%; in test [4] (setting [8]), 62.1%. For the same compound, the differential viability (reversal) in test [4] (H69AR cells + 2 uM doxorubicin) was -20.8% (inactive). Also, the inhibition is -1.71% (inactive) in test [5] and -1% (inactive) in test [6].

As to `COc1ccc(C2/C(=C(/O)c3ccccc3)C(=O)C(=O)N2c2ncccn2)cc1OC` (configuration not stated), the viability is 105% (inactive) in test [1]; 101% (inactive) in test [2]; 108% (inactive) in test [3]; 99.1% in test [4] (setting [7]); 108% in test [4] (setting [8]). Moreover, the differential viability (reversal) in test [4] (H69AR cells + 2 uM doxorubicin) was 8.68% (inactive). Also, the inhibition in test [5] was -4.59% (inactive); in test [6], -2.55% (inactive).

For `CCC1Oc2ccc(C)cc2N(CC(=O)NCCCN2CCCCC2CC)C1=O` (configuration not stated), the viability in test [1] was 99% (inactive); in test [2], 83.7% (inactive); in test [3], 87.5% (inactive); in test [4] (setting [7]), 93.9%; in test [4] (setting [8]), 87.5%. The differential viability (reversal) in test [4] (H69AR cells + 2 uM doxorubicin) was -6.5% (inactive). The results for the inhibition in test [5] and in test [6] were -0.78% (inactive) and -0.66% (inactive), respectively.

Regarding `CCc1ccccc1NC(=O)C(CC)Sc1nc2cc3c(cc2c(=O)n1Cc1ccco1)OCO3` (configuration not stated), the viability in test [1] was 95.5% (inactive); in test [2], 62.6% (inactive); in test [3], 28.3% (active); in test [4] (setting [7]), 15.1%; in test [4] (setting [8]), 28.3%. In addition, the differential viability (reversal) in test [4] (H69AR cells + 2 uM doxorubicin) is 13.2% (inactive). The results for the inhibition in test [5] and in test [6] were -3.47% (inactive) and 2.74% (inactive), respectively.
